# Assay: stimulators of nuclear beta-catenin in C2C12, primary screen, imaging, WNT3A-conditioned medium, mouse C2C12, NPC library (AID 1117326); further: reference of the scale not given here
# Conditions: stimulation, at 2 µM, stronger effect = higher value
row,SMILES,nuclear beta-catenin stimulation
1,CCOC(N)=O,7.1%
2,CCCCOc1ccc(OCCCN2CCOCC2)cc1,0.4%
3,Oc1c(Br)cc(Br)c2cccnc12,0.1%
4,Cc1cc2cc3c(C)cc(=O)oc3c(C)c2o1,0.1%
5,Nc1ccc(C(=O)NCC(=O)O)cc1,1.4%
6,CCCCCN(C)CCC(O)(P(=O)(O)O)P(=O)(O)O,0.2%
